From PubChem
GALK inh: qHTS Assay for Inhibitors of Human Galactokinase (GALK) | P51570 | Purified GALK, Kinase-Glo residual ATP luminescence | Potency, µM (highest dose often 57.5 µM), inactives show top-dose activity change, negative = inhibition, hits mostly inhibitors | 0.007% of 270,000 active | AID 1868, 2009; also: % is scaled to controls: 0 for no effect and ±100 for the full control effect
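Galactose (100 uM) and ATP (35 uM) were turned over by 5 nM GALK for 1 h at RT. Kinase-Glo Plus then converted the remaining ATP into a luminescent signal.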
USP2a inh: qHTS Assay for Inhibitors of Ubiquitin-specific Protease USP2a Using CHOP2 as the Reporter; Ubiquitin carboxyl-terminal hydrolase 2 (Homo sapiens), O75604; Potency, µM (highest dose often 38.3 µM), for inactives: at the highest dose activity change, negative = inhibition, hits mostly inhibitors; USP2 core, Ub-CHOP2 coupled fluorogenic reporter, 485/531; 0.01% of 330,000 active;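 also: plate controls were DMSO wells for no effect and full inhibition by NEM control for full effect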
Target sequence (O75604 whole entry, looked up): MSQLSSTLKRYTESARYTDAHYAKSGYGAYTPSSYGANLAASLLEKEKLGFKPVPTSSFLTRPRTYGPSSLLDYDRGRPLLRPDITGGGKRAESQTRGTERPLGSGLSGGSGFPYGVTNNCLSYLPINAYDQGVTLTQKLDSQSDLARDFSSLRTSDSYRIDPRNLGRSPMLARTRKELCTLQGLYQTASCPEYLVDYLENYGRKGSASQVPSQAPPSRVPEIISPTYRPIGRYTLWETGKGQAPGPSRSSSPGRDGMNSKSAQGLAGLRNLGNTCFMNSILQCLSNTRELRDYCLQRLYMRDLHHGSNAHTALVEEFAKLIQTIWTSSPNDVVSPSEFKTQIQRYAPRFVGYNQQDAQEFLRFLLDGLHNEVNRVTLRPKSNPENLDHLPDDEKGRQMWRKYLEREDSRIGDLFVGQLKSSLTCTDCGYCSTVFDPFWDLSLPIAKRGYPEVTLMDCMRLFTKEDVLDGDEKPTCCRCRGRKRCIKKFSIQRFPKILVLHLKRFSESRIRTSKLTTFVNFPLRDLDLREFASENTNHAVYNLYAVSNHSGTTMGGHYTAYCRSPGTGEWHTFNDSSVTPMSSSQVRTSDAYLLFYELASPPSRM
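Cell-free coupled assay: 10nM USP2 core preincubated 30min RT with compound in Tris-HCl pH 8.0/CaCl2/CHAPS buffer, then 25nM Ub-CHOP2 and 25nM reporter substrate; fluorescence (Ex 485/Em 531) read after 60min RT, normalized to NEM inhibition, concentration-response curves fitted.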
Eya2 phos inh: qHTS Assay for Inhibitors of the Phosphatase Activity of Eya2. Protein phosphatase EYA2 (Homo sapiens), O00167. recombinant Eya2, OMFP fluorescence dephosphorylation (OMFP is methylfluorescein phosphate). Potency, µM (doses to about 76.9 µM), inactives show at the highest dose activity, negative = inhibition, most hits filed as inhibitors. 0.006% of 330,000 active; also: % is scaled to controls: 0 for no effect and ±100 for the full control effect
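Eya2 (0.2 uM) preincubated 10 min at ambient with compound, then OMFP substrate added at 50 uM; 10 min reaction in 50 mM HEPES pH 7.5, 50 mM NaCl, 5 uM MgCl2, 0.05% BSA, 1 mM DTT. Fluorescence read at Ex 485/Em 525 nm.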
ClpP mod: qHTS Assay for Activators of ClpP; ATP-dependent Clp protease proteolytic subunit (Bacillus subtilis (strain 168)), P80244; 1.9% of 340,000 active; Potency, µM (highest dose often 57.5 µM), without a hit: at the highest dose activity change, negative = active; purified B. subtilis ClpP, FRET peptide cleavage, 20 min; active = well fitted falling curve with a large enough effect; inconclusive = small, poorly fitted or top-dose-only effect; inactive = no such curve, though single readings can be large or run the other way; also: the source files actives as falling curves though it sought activators and does not explain the sign; nearly all actives have a fitted effect of over 65% in size
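FRET quenching reversal measured ClpP activation: 10 microg/mL B. subtilis ClpP at pH 8 with the FRET-FV decapeptide, read at 430 nm after 320 nm excitation. The 20-min minus 0-min signal was scaled between DMSO/no-enzyme wells and ADEP (5.8 microM final).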
* = called active by the depositor; ! = not active in a repeat. Many of the other results were omitted from the sample, so hits are more common in it than they were. Unless noted, calls follow the shape of the dose curve; as a rule, active = well fitted inhibition curve with a large enough effect; inconclusive = small, poorly fitted or top-dose-only effect, or effect the other way; inactive = flat fitted curve, though single readings scatter. Potency is read from the fitted curve at half-maximal effect.

For CCC(C)c1ccccc1NC(=O)COC(=O)c1ccc2[nH]c3c(c2c1)CCCC3 (stereo not given) the results were GALK inh -2%, USP2a inh -10%, Eya2 phos inh 3% and ClpP mod 32µM*.
`CS(=O)(=O)N1N=C(c2cccs2)CC1c1ccc(F)cc1` (stereo not given) gave GALK inh 0%, USP2a inh -1%, Eya2 phos inh 1% and ClpP mod -10%.
For O=C(NC1CCCC1)C(c1ccccn1)N(C(=O)c1csnn1)C1CC1 (stereo not given) the results were GALK inh 0%, USP2a inh -1%, Eya2 phos inh -10% and ClpP mod -3%.
`CCCOc1ccc2oc(=O)c3c(c2c1)CCCN3C(=O)CN1CCc2ccccc2C1` gave GALK inh -1%, USP2a inh -3%, Eya2 phos inh -1% and ClpP mod 18µM*.
`Cc1ccc2occ(CC(=O)Nc3c(C(=O)Nc4ccc(Cl)cc4)oc4ccccc34)c2c1` gave ClpP mod 18µM*.
Screening CC(C)OC(=O)c1cc2c(ccn2C)n1CC(=O)N(Cc1ccccc1)c1ccccc1 returned GALK inh 1%, USP2a inh -5%, Eya2 phos inh -2% and ClpP mod 28µM*.
For O=C(Nc1ccc(Br)cn1)c1coc(=O)c(Br)c1 the results were USP2a inh 1% and Eya2 phos inh 5%.
Screening O=C(CNC(=O)c1ccc(Br)o1)NC12CC3CC(CC(C3)C1)C2 returned GALK inh 7%, USP2a inh 0%, Eya2 phos inh 3% and ClpP mod -3%.
For O=c1[nH]c2ccc(S(=O)(=O)N3CCN(C4CCCCC4)CC3)cc2[nH]c1=O the results were GALK inh 1%, USP2a inh 2%, Eya2 phos inh -13% and ClpP mod 28µM*.
`CN(c1ncnc2c1c(-c1ccccc1)cn2-c1ccc(F)cc1)C1CCCCC1` gave ClpP mod 28µM*.
`COc1ccc(C)cc1NC(=O)Cn1c(=O)c(C(F)(F)F)nc2ccccc21` gave ClpP mod 7%.
O=C(Nc1nnc(-c2ccc(Cl)cc2)o1)C1=COCCO1 was read as GALK inh -1%, USP2a inh 0%, Eya2 phos inh 0% and ClpP mod -3%.
Screening Cc1cc(C)n2c(Br)c(CSc3nc4ccccc4o3)nc2n1 returned GALK inh 0%, USP2a inh -1%, Eya2 phos inh 0% and ClpP mod 28µM*.
Screening Cc1ccc(S(=O)(=O)Nc2ccccc2CNc2cccc(C)n2)cc1 returned GALK inh -5%, USP2a inh 3%, Eya2 phos inh -3% and ClpP mod -4%.
For O=C(NCc1ccco1)Nc1ccccc1Cl the results were GALK inh 0%, USP2a inh -2%, Eya2 phos inh 3% and ClpP mod 1%.
CC(C)Cn1cc(C(=O)NCc2cccs2)c2c3ccccc3n(C)c2c1=O was read as GALK inh 1%, USP2a inh 1%, Eya2 phos inh 14% and ClpP mod 10µM*.
CCOC(=O)Nc1nnc(-c2ccc(OC)cc2)s1 was read as GALK inh 0%, USP2a inh 0%, Eya2 phos inh 1% and ClpP mod 13µM*.
For CCCC(=O)Nc1ccc2oc(-c3cccnc3)nc2c1 the results were GALK inh -1%, USP2a inh 0%, Eya2 phos inh 16% and ClpP mod 16µM*.
Screening Cc1ccc2nc(SCC(=O)NCc3ccco3)[nH]c2c1 returned GALK inh 1%, USP2a inh 1%, Eya2 phos inh 9% and ClpP mod -1%.
For O=C(NCCN1CCOCC1)c1cc(-c2ccc(F)cc2)nc2ccccc12 the results were USP2a inh -1%, Eya2 phos inh -15% and ClpP mod 25µM*.
`CC1(C)CC(=O)C2=C(C1)N1CCCCC1CC2=O` (stereo not given) gave GALK inh 4%, USP2a inh 6%, Eya2 phos inh 6% and ClpP mod 0%.
Screening Cc1ccc(O)c(-c2cc3ccccc3[nH]2)c1 returned GALK inh 2%, USP2a inh -2%, Eya2 phos inh -37% and ClpP mod 14µM*.
Screening CCN(CC)c1ccc(-c2c(C#N)c(N)nc(OC)c2C#N)cc1 returned GALK inh -1%, USP2a inh 1%, Eya2 phos inh -21% and ClpP mod 32µM*.
`CCOC(=O)N1CCC(NC(=O)c2ccc3c(c2)N(C)CCS3)CC1` gave GALK inh 0%, USP2a inh -4%, Eya2 phos inh -14% and ClpP mod 28µM*.
`CC(C)Oc1ccc(Cn2c(-c3ccco3)n[nH]c2=S)cc1` gave GALK inh 1%, USP2a inh 0%, Eya2 phos inh 3% and ClpP mod 28µM*.
Screening COc1cccc(CNc2nc3nc(C)cc(C)n3n2)c1 returned GALK inh 2%, USP2a inh 4%, Eya2 phos inh -22% and ClpP mod 20µM*.
Screening C#CCSc1nnc(-c2cccc3ccccc23)o1 returned ClpP mod 32µM*.
For c1ccc(Cn2c(-c3ccccc3)nc3nc4ccccc4nc32)cc1 the results were GALK inh 4%, USP2a inh 4%, Eya2 phos inh 3% and ClpP mod 32µM*.
CCCCN(C)CCNC(=O)c1c2c(nc3ccccc13)C(=O)N(C1CCCCC1)C2 was read as ClpP mod -30%.
Cc1ccc(-c2noc(CCC(=O)NCCN3CCN(Cc4ccccc4)CC3)n2)cc1 was read as GALK inh 1%, USP2a inh 2%, Eya2 phos inh 3% and ClpP mod 28µM*.
Screening CCc1ccc(S(=O)(=O)c2cn(CC)c3cc(N4CCCCC4)c(F)cc3c2=O)cc1 returned ClpP mod 25µM*.
Screening COC(=O)Cn1c(=NC(=O)c2ccc(Cl)s2)sc2cc(F)ccc21 returned GALK inh 1%, USP2a inh 4%, Eya2 phos inh 7% and ClpP mod 28µM*.
N=c1c2c(-c3ccccc3)c(-c3ccccc3)n(Cc3ccco3)c2ncn1Cc1ccccc1 was read as GALK inh -2%, USP2a inh 1%, Eya2 phos inh -12% and ClpP mod -3%.
COc1ccc(C2(O)CC3CCC(C2)N3c2nc(C)cc(C)c2C#N)cc1 (stereo not given) was read as GALK inh 0%, USP2a inh -10%, Eya2 phos inh 1% and ClpP mod 28µM*.
For O=C(O)COCC(=O)N1CCN(C(c2ccccc2)c2ccccc2)CC1 the results were USP2a inh 0%, Eya2 phos inh -5% and ClpP mod -3%.
